Source: PubChem
Rows were chosen to be rich in hits. Some 4.8% of all compounds tested hit in one or more screens of this group.
hcDAF-12 act: H. contortus DAF-12 activation, primary screen. HEK293 hcDAF-12 lit1-tk-luc reporter, luminescence; 0% DMSO, 100% Δ7-dafachronic acid. activation, % at 6.8 µM. 370,000 compounds, 1.4% hits. AID 652067;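 active = activation above the mean of all tested compounds plus 3 SD, cut at about 5.5% in these data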;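 note: 100% = response to 3 µM Δ7-dafachronic acid high control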
ssDAF-12 act: activators of S. stercoralis DAF-12 nuclear receptor; activation, % at 6.8 µM; HEK293 ssDAF-12/GRIP1 lit1-tk-luc reporter, luminescence; % of 3 µM dafachronic acid response; 370,000 compounds, 1% hits; AID 652126;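 active = activation above the mean over all tested compounds plus 3 SD, cut at about 0.9% in these data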;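 note: 0% = DMSO-only wells and 100% = 3 µM delta7-dafachronic acid wells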
NR1D1 modulator: modulates human Rev-erb alpha binding to DNA. Rev-erbα–FITC-DNA binding, fluorescence polarization, 90 min. P20393. 370,000 compounds, 0.79% hits. activity, % at 10 µM. AID 1259318;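 active = activity above about 14%, limit read from the data; passing the limit was not always enough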;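 note: 0% = DMSO wells with 35 nM protein and 100% = DMSO wells with 750 nM protein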
Target sequence (P20393 whole entry, looked up): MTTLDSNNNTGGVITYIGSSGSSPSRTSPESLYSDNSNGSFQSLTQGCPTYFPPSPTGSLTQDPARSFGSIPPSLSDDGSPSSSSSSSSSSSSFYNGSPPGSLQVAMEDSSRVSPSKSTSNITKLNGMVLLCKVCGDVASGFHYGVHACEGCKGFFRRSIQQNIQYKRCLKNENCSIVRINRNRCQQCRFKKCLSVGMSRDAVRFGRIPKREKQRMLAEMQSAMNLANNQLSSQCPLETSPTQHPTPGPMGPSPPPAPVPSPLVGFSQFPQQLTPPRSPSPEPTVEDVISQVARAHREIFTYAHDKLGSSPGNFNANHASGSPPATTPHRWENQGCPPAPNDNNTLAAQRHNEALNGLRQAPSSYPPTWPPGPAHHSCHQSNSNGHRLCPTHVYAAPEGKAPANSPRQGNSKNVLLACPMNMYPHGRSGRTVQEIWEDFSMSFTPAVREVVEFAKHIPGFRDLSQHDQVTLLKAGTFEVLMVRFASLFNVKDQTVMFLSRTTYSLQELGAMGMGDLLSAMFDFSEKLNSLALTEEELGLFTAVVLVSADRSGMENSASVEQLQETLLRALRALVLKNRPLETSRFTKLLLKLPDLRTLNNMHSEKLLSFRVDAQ
hgDAF12 agonist: hgDAF-12 agonism, primary luciferase screen. AID 687014. HEK293 GAL4-hgDAF12 UAS-luciferase reporter, agonist luminescence; normalized to butyrate control. 370,000 compounds, 1.8% hits. activation, % at 6.8 µM;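 active = activation above a cutoff set at the mean of all screened compounds plus 3 SD, cut at about 10% in these data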;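 note: 0% = DMSO wells and 100% = sodium butyrate wells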
DAX1 inh-1: DAX1 (NR0B1) inhibition, primary screen; inhibition, % at 6.8 µM; HEK293T StAR-luciferase reporter, SF-1/DAX-1 repression relief; 370,000 compounds, 1.1% hits; AID 652010;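 active = inhibition above the mean over all tested compounds plus 3 SD, cut at about 3.6% in these data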;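 note: 0% = DAX-1 cells with DMSO and 100% = cells lacking DAX-1 with DMSO; higher inhibition means more luminescence from relief of DAX-1 repression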
DAX1 inh-2: NR0B1 (DAX1) inhibition | AID 504766 | 340,000 compounds, 0.99% hits | HEK293 Gal4-DAX1 luciferase reporter, luminescence | inhibition, % at 6.75 µM;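 active = inhibition above the mean over all tested compounds plus 3 SD, cut at about 4.2% in these data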;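 note: 0% = DAX1-transfected cells with DMSO and 100% = empty-vector control cells with DMSO; inhibition shows as a rise in luminescence from relieved DAX1 repression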
Numbers without * were called inactive; / = no result given.

SMILES	hcDAF-12 act	ssDAF-12 act	NR1D1 modulator	hgDAF12 agonist	DAX1 inh-1	DAX1 inh-2
O=C(O)C1C2CCC(C2)C1C(=O)Nc1ccccc1 (stereo not given)	0	-1	1	-1	0	4.3*
CCc1ccccc1NC(=O)CN1C(=O)C2CCCN2c2ncc(Cl)cc21 (stereo not given)	0	-1	-3	2	0	0
CC1=C(C(=O)c2ccccc2)C(c2ccc(O)cc2)NC(=S)N1 (stereo not given)	0	-2	-4	-2	0	4.4*
O=C(OCCc1ccccc1)c1cc(O)c(O)c(O)c1	6.2*	0	-7	-2	2	1
Cc1cc(OCC(=O)N2CCC(C(N)=O)CC2)c2c(C)cc(=O)oc2c1	0	-2	-8	-2	-1	7.5*
C=CCNc1ccc2c(c1)OC[C@H](Cc1ccccc1)NS2(=O)=O	0	-1	-1	-3	1	/
Cc1cccc(C(=O)Nc2ccccc2C(=O)Nc2ccc(C(=O)O)cc2)c1	0	-1	-8	0	0	6.6*
CCCC(=O)OC[C@H]1CN(C2CCCC2)S(=O)(=O)c2c(Oc3ccc(F)cc3OC)cccc2O1	-1	-1	5	-1	0	/
COc1cccc(-c2coc3cc4oc(=O)c(CCC(=O)O)c(C)c4cc23)c1	5.8*	0	0	-1	0	0
O=C(CCc1ccccc1)N[C@H]1[C@H](OCc2ccccc2)CCC[C@@]12C(=O)N(Cc1ccccc1)c1ccc(-c3ccccn3)cc12	0	-1	7	0	-1	/
CCCC1CCC2(CC1)CCC2OC(=S)NCc1cccc(F)c1 (stereo not given)	-2	-2	1	1	/	/
CN1[C@@H](Cc2ccccc2)COc2cccc(N3CCCC3)c2S1(=O)=O	-1	-2	4	4	0	/
CCOC(=O)[C@]12CCCCC/C=C\1N(CCc1ccc(Cl)cc1)C(=O)[C@H]2CC(=O)NCc1cccc(C(F)(F)F)c1	-3	-1	-2	-1	-1	/
CN1CCN(c2nc(-c3ccccc3O)nc3ccccc23)CC1	6.5*	0	-1	4	0	1
O=C(c1ccccc1)c1ccc2ccccc2c1	0	-1	0	3	-1	5.3*
COc1ccc(CCNC(=O)c2cccnc2Cl)cc1OC	2	-1	2	1	1	6.3*
COc1ccccc1CNC(=O)COc1cc2c(c3oc(=O)cc(C)c13)CCC(C)(C)O2	1	-2	-1	-3	0	4.4*
CC(C)(C)SCCNC(=O)/C=C/c1ccccc1	0	-1	4	2	1	/
COc1cc(/C=C/C(=O)OC(C)C(=O)NC2CCCCC2C)cc(Cl)c1OC (stereo not given)	-1	-1	-8	-1	0	6.9*
OCc1ccc2c(c1)c(-c1ccc3c(c1)OCCO3)c(-c1ccccc1)n2-c1ccccc1	2	0	6	-1	0	4.4*
O=c1oc2ccccc2cc1-c1nc(-c2cccs2)cs1	6.1*	0.9*	0	4	1	2
Cc1ccc(C(=O)/C=C\Nc2ccc(C)c(C)c2)cc1	4	0	-5	13*	1	3
O=C(NNC(=S)Nc1ccc(F)cc1)c1cccc([N+](=O)[O-])c1	1	1.8*	-5	1	0	1
COc1ccc(CC(=O)N(CCC2=CCCCC2)c2c(N)n(Cc3ccccc3)c(=O)[nH]c2=O)cc1	-2	-1	7	-1	-3	-1
C=CCN=C1NC(c2ccccc2)C(C(=O)OC)=C(C)N1C (stereo not given)	0	-1	-1	3	1	/
SMILES	hcDAF-12 act	ssDAF-12 act	NR1D1 modulator	hgDAF12 agonist	DAX1 inh-1	DAX1 inh-2
CC(=O)NC12CC3CC(CC(CC(=O)O)(C3)C1)C2	0	-1	8	1	1	1
CCOc1ccc(C2CC(c3cccc(OC)c3)Nc3nc(N)nn32)cc1 (stereo not given)	-1	-1	0	0	2	4.7*
Cc1cccc(NC(=O)OC2CC3CC2[C@H]2CCCCN2C3)c1 (stereo not given in full)	1	-1	-3	1	2	/
O=C1CCCc2c1sc1nc3n(c(=O)c21)CCCCC3	1	-1	-2	10*	1	2
CC(=O)Nc1ccccc1C(F)(F)F	0	-1	-3	1	0	4.3*
CCOC(=O)CCc1c(C)nc2cc(-c3ccc(Cl)cc3)[nH]n2c1=O	-1	-1	6	1	1	-1
O=C(O)c1ccccc1-c1ccccc1C(=O)Nc1ccc(-c2nc3cc(Cl)ccc3o2)cc1	2	-1	-9	6	1	-1
N#CC1C(C#N)N2CCCN2C1c1ccc(Cl)cc1 (stereo not given)	5.8*	0	0	2	0	-1
CC1(C)Oc2ccc(C(=O)N3CCCC3)cc2NC1=O	2	-1	-6	0	0	/
Cc1nc(-c2cc(-c3ccc(Cl)cc3)no2)cs1	0	-1	-11	3	1	4.5*
COc1ccc(-c2ccccc2C2Cc3nnccc3CN2)cc1 (stereo not given)	-2	-1	-1	1	0	/
O=[N+]([O-])c1ccc(-c2nc3ccc([N+](=O)[O-])cc3[nH]2)cc1	-1	-1	-3	1	1	1
COc1ccc(Cl)cc1N(C(C)=O)c1nc(C)cc(C)c1C#N	5.9*	-1	4	0	0	5.1*
COc1cccc(/C=N/n2c(C)nc3ccccc3c2=O)c1O	0	-1	-5	1	1	5.5*
Cc1nc(SCC(=O)NCc2ccco2)c2oc3ccccc3c2n1	-1	-1	-5	-3	-1	-1
COc1ccc2oc(C(=O)N3CCN(C(c4ccccc4)c4ccccc4)CC3)c(C)c2c1	0	-1	-6	-1	-1	-2
Cc1nc(-c2ccc(NC(=O)c3ccco3)cc2)cs1	-4	-2	4	-5	0	-5
COc1ccc(-c2cc(C(=O)N3CCCCCC3)no2)cc1OC	1	0	3	10*	0	1
Cn1c(COc2ccc([N+](=O)[O-])cc2)nnc1SCC(=O)NCC1CCCO1 (stereo not given)	-2	1.0*	-1	0	0	-1
O=C(C1=NN[C@@H]2C(=O)N(c3cccc(C(F)(F)F)c3)C(=O)[C@H]12)c1cnccn1	0	-1	-8	0	0	7.3*
COC(=O)[C@]12C[C@H](CC(=O)N3CCSCC3)C(=O)N(CCC3=CCCCC3)C1=C[C@H](C(C)(C)C)O[C@@H]2C	0	-1	-9	0	-1	/
